In PubChem BioAssay AID434973 (Sanford-Burnham Center for Chemical Genomics, 2010):
Out of some 330,000 compounds screened, about 4,900 (1.5%) were called active. The sample holds actives, similar compounds and a random draw of the others, so the mix is not that of the screen. A number with no mark means an inactive call.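 Rule for the calls: active = inhibition above about 50% at the single test dose (limit read from the data); inactive = the rest.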

Molecular target: Sentrin-specific protease 7 (Homo sapiens) (UniProt Q9BQF6)
Assay: blockers of human SENP7 peptidase activity – biochemical, luminescence, uHTS, primary screen (AID 434973);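 note: plate controls were DMSO with enzyme for no effect and no enzyme buffer wells for full effect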
Conditions: recombinant SENP7, Z-RLRGG-aminoluciferin luminescence, 40 min; at 5 µM; hits give high values

Compound | inhibition
COc1cccc(-c2nc3ccc(N4CCN(C)CC4)cc3[nH]2)c1 | 57.6% (active)
COc1cc(Cn2c(N)c(C(=O)NCc3ccco3)c3nc4ccccc4nc32)cc(OC)c1OC | 80.7% (active)
NCC(O)c1ccc(O)cc1 (stereo not given) | -7.28%
CCOC(=O)c1c(N)n(CCN2CCOCC2)c2nc3ccccc3nc12 | 0.976%
CN1CCN(c2cc(N3CCNCC3)ccc2[N+](=O)[O-])CC1 | 6.98%
Cc1nc2ccc(N3CCN(C)CC3)cc2nc1C | -4.82%
CCOC(=O)c1c(N)n(Cc2ccccc2)c2nc3ccccc3nc12 | 13%
COc1ccc(N=Cc2c(O)n(C)c(=O)[nH]c2=O)cc1 | 22.6%
CCOC(=O)C(O)(c1ccc(N)c(OC)c1)C(F)(F)F (stereo not given) | 3.48%
Cc1ccc(C)c(NC2=NCCCS2)c1 | 5.92%
